From PubChem BioAssay (NCATS)
Results filed as inconclusive are left out. A call without a number means that no potency is given here. Active and inactive are the calls of the source. Unless noted, calls come from the whole dose curve; as a rule, active = well fitted curve in the direction sought with a large enough effect; inconclusive = small, poorly fitted or top-dose-only effect, or another doubt; inactive = no such curve, though single readings can be large; an effect the other way counts as inactive or inconclusive.

Key:
[1] = HPAF-II 24hr Apoptosis Induction qHTS against the NCATS CANVASS Library (AID 1347356)
Procedure, shortened: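 Apoptosis induction in HPAF-II pancreatic cancer cells is measured as caspase-3/7 luminescence after a 24-hour exposure to compounds.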

[2] = HEK293 18hr Apoptosis Induction qHTS against the NCATS CANVASS Library (AID 1347357)
Procedure, shortened: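 Luminescent caspase-3/7 signal is measured in HEK293 cells exposed for 18 hours to an 11-point concentration series; doxorubicin serves as the plate control.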

[3] = HPAF-II 12hr Apoptosis Induction qHTS against the NCATS CANVASS Library (AID 1347358)
Procedure, shortened: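 Apoptosis in HPAF-II pancreatic cancer cells is scored as caspase 3/7 luminescence following a 12-hour exposure to an 11-point compound series.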

[4] = HEK293 24hr Apoptosis Induction qHTS against the NCATS CANVASS Library (AID 1347359)
Procedure, shortened: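 HEK293 cells, 500 per well, exposed to an 11-point compound series for 24 hours at 37 degrees C. Caspase 3/7 activity read by Caspase-Glo luminescence (DEVD substrate) after 15 min at room temperature.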

[5] = HPAF-II 18hr Apoptosis Induction qHTS against the NCATS CANVASS Library (AID 1347360)
Procedure, shortened: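 Apoptosis was scored as caspase-3/7 activity in HPAF-II pancreatic cancer cells treated 18 hours with an 11-point concentration series.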

[6] = target: Luciferin 4-monooxygenase (Photinus pyralis) (UniProt P08659); test: Firefly luciferase counterscreen qHTS: Assay Interference Panel against the NCATS CANVASS Library (AID 1347363); note: series mostly up to about 57 µM
Sequence of Luciferin 4-monooxygenase (Photinus pyralis) (P08659 whole entry, looked up): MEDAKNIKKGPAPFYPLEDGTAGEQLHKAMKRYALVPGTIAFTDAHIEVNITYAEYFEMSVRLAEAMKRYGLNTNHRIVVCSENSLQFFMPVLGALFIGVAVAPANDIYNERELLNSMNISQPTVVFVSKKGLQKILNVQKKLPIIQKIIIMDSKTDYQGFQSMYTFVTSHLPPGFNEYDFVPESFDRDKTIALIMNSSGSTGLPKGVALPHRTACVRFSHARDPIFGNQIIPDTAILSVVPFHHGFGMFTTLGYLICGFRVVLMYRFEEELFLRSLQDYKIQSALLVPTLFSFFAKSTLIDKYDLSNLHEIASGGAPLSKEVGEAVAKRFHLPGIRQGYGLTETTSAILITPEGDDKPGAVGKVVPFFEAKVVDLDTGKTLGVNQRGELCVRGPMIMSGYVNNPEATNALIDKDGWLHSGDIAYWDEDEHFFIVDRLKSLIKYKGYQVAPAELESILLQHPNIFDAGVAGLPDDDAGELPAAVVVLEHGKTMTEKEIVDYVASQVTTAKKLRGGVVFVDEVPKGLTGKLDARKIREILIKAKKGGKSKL
Procedure, shortened: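 Purified P. pyralis luciferase (0.04 ug/mL, 4x reagent) added to Tris-acetate buffer with 0.013 mM D-luciferin, 0.013 mM ATP and 13.3 mM Mg-acetate; compounds preincubated 15 min, then luminescence read after 5 min, RT.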

[7] = qHTS for ATAD5 Agonist screened against the NCATS CANVASS Library (AID 1347367);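 note: luciferase reporter driven by ATAD5 which rises upon DNA damage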
Procedure, shortened: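 Step one plated reporter cells and let them acclimate 5hr. Step two pinned compounds with MMS as positive and 0.46% DMSO as negative control. After 16hr incubation, fluorescence viability then luminescence were read.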

[8] = J3T Cancer Cell Toxicity qHTS against the NCATS CANVASS Library (AID 1347371)
Procedure, shortened: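 Viability of the J3T glioma line from dog is scored by ATP luminescence after a 72 hr incubation with natural products.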

[9] = target: Nuclear receptor subfamily 1 group I member 3 (Homo sapiens) (UniProt Q14994); test: qHTS for Constitutive Androstane Receptor (CAR) Agonist screened against the NCATS CANVASS Library (AID 1347373);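 note: every well also contained 1.5 µM PK11195 alongside the test compound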
Sequence of Nuclear receptor subfamily 1 group I member 3 (Homo sapiens) (Q14994 whole entry, looked up): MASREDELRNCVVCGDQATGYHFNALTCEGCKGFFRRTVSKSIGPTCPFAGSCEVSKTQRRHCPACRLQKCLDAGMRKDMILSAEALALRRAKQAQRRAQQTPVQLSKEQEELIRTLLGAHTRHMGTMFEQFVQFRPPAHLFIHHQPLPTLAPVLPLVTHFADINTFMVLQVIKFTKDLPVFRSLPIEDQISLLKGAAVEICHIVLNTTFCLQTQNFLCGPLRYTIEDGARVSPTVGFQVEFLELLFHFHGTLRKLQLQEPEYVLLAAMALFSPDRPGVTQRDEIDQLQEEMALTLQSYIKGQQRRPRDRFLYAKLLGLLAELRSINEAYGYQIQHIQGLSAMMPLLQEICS
Procedure, shortened: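 CAR agonism is scored as CYP2B6-promoter luciferase induction in a double-stable transfected HepG2 line, where 1.5uM PK11195 is included in each well. Compounds were tested over a 24hr exposure.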

[10] = 10-beta competent E. coli microbial cell viability qHTS against the NCATS CANVASS Library (AID 1347376); note: series mostly up to about 46 µM
Procedure, shortened: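 Cytotoxicity toward competent E. coli is scored from cellular ATP content via BacTiter-Glo luminescence following overnight compound exposure at 37C, 5% CO2.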

[11] = qHTS for H2AX Agonists against the NCATS CANVASS Library (AID 1347378);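 note: phospho-H2AX S139 level in CHO-K1 lysates by TR-FRET emission ratio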
Procedure, shortened: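 Following overnight seeding, CHO-K1 cells are incubated with a concentration series of compound for 3 hr at 37C (final DMSO 0.76%). Cells are then lysed, detection antibodies added, and emission ratio 665/620 nm recorded after 24 hr at room temperature.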

[12] = Inflammasome Signaling qHTS Counterscreen: IL-1-beta AlphaLISA counterscreen against the NCATS CANVASS Library (AID 1347381);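 note: cell-free check with purified IL-1β in medium and no THP-1 cells; series mostly up to about 57 µM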
Procedure, shortened: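 To flag interference with the AlphaLISA read-out, a known amount of purified IL-1-beta (4 pg) replaced cell supernatant. Detection used anti-IL-1-beta acceptor beads, biotinylated antibody and streptavidin donor beads at room temperature.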

[13] = Cytotoxicity qHTS for assessment of Hepg2 cells membrane integrity screened against the NCATS CANVASS Library (AID 1347387)
Procedure, shortened: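 Fluorescence proportional to lysed-cell number, from LDH leaking out of HepG2 cells exposed 5 hr at 37C to 0.59 nM - 46 uM compound (11-point qHTS), is measured after 10 min with CytoTox-ONE.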

[14] = qHTS for activators of dead-cell proteases activity screened against the NCATS CANVASS Library (AID 1347392);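 note: luminescence from protease leaking out of membrane-damaged cells cleaving impermeant substrate; rising signal means more cytotoxicity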
Procedure, shortened: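 HepG2 cells, 2000/well, attached 18 h at 37C, then exposed to compounds (11-point qHTS) for 5 h. Dead-cell protease release read as luminescence from cell-impermeant AAF-aminoluciferin substrate after 15 min at room temperature.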

[15] = Redox Reaction Profiling qHTS: Assay Interference Panel against the NCATS CANVASS Library (AID 1347401)
Procedure, shortened: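 Compounds in 11-point series incubated with 5 uM resazurin and 200 uM DTT in 50 mM HEPES pH 7.3, 50 mM NaCl. Resorufin fluorescence (Ex 525/Em 598) read before and after 15 min in the dark.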

[16] = qHTS drug screen for cell cycle checkpoint inhibitors in PARPi-resistant BRCA-mutant ovarian cancer cell lines. (AID 1963452; calls by dose curve; note: potency is the fitted concentration of half-maximal effect); details: PEO1/OlaR viability, CellTiter-Glo luminescence, 96 h; for Z-AUC: stronger effect = lower value
Procedure, shortened: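 PEO1, PEO4 and PEO1/OlaR ovarian cancer cells, 600 per well, exposed 96 h at 37C to a dilution series. Viability read by CellTiter-Glo luminescence, normalized to DMSO and empty wells; activity summarized as Z-AUC.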

[17] = measured here: PEO1 parental Z-AUC

In the case of O[C@H]1C=C[C@@]23CCN(Cc4cc5c(cc42)OCO5)[C@@H]3C1, the outcome [1] is reported as “inactive”, the outcome [2] is reported as “inactive” and the outcome [3] is reported as “inactive”. For the same compound, the outcome [4] was “inactive”, the outcome [5] was “inactive” and the Potency [6] was “inactive”. The Potency [7] was “inactive”, the Potency [8] was “inactive” and the Potency [9] was “inactive”. The outcome [10] was “inactive”, the Potency [11] was “inactive” and the outcome [12] was “inactive”. The outcome [13] was “inactive”, the outcome [14] was “inactive” and the Potency [15] was “inactive”.

In the case of CC[C@]12C=CCN3CC[C@]4(C(=C(C(=O)OC)C1)Nc1ccccc14)[C@@H]32, the outcome [1] is reported as “inactive”, the outcome [2] is reported as “inactive” and the outcome [3] is reported as “inactive”. The outcome [4] was “inactive”, the outcome [5] was “inactive” and the Potency [6] was “inactive”. For the same compound, the Potency [7] was “inactive”, the Potency [8] was “inactive” and the Potency [9] was “inactive”. For the same compound, the outcome [10] was “inactive”, the Potency [11] was “inactive” and the outcome [12] was “inactive”. The outcome [13] was “inactive”, the outcome [14] was “inactive” and the Potency [15] was “inactive”.

For CO[C@@]12c3c(C)cc(O)c4c(=O)occ(c34)C(=O)[C@@H]1[C@]13COC(=O)c4c(O)cc(C)c(c41)C(=O)[C@H]2[C@@H]3OC(C)=O, the outcome [1] was “inactive”, the outcome [2] was “inactive” and the outcome [3] was “inactive”. The outcome [4] was “inactive”, the outcome [5] was “inactive” and the Potency [6] was “inactive”. For the same compound, the Potency [7] was “inactive”, the Potency [8] was “inactive” and the Potency [9] was “inactive”. The outcome [10] was “inactive”, the Potency [11] was “inactive” and the outcome [12] was “inactive”. The outcome [13] was “inactive”, the outcome [14] was “inactive” and the Potency [15] was “inactive”.

In the case of C/C=C/[C@@H]1[C@H]2C[C@@H](C)CC[C@@H]2C(C)=C[C@H]1C(=O)c1c(O)c(-c2ccc(O)cc2)c[nH]c1=O, the outcome [1] is reported as “inactive”, the outcome [2] is reported as “inactive” and the outcome [3] is reported as “inactive”. The outcome [4] was “inactive”, the outcome [5] was “inactive” and the Potency [6] was “inactive”. For the same compound, the Potency [7] was “inactive”, the Potency [8] was “inactive” and the Potency [9] was “inactive”. The outcome [10] was “inactive”, the Potency [11] was “inactive” and the outcome [12] was “inactive”. The outcome [13] was “inactive”, the outcome [14] was “inactive” and the Potency [15] was “inactive”.

With CC(=O)OC[C@H]1O[C@@H]([S-])[C@H](OC(C)=O)[C@@H](OC(C)=O)[C@@H]1OC(C)=O.CC[PH+](CC)CC.[Au] the Z-AUC [16] was -0.477 (inactive), the Z-AUC [16, 17] was -0.483 and the Z-AUC ([16]; measured here: PEO4 Z-AUC) was -0.599.

In the case of CN1C(=O)[C@@H](NC(=O)[C@H](CCC(F)(F)F)[C@H](CCC(F)(F)F)C(N)=O)N=C(c2ccccc2)c2ccccc21, the Z-AUC [16] is reported as -0.603 (inactive), the Z-AUC [16, 17] is reported as 0.158 and the Z-AUC ([16]; measured here: PEO4 Z-AUC) is reported as -0.105.

In the case of C/C=C(\C)C(=O)N[C@@H](c1ccccc1)[C@@H](O)C(=O)O[C@H]1C[C@@]2(O)[C@@H](OC(=O)c3ccccc3)[C@@H]3[C@]4(OC(C)=O)CO[C@@H]4C[C@H](O)[C@@]3(C)C(=O)[C@H](OC(C)=O)C(=C1C)C2(C)C, the Z-AUC [16] is reported as -2.81 (inactive), the Z-AUC [16, 17] is reported as -2.97 and the Z-AUC ([16]; measured here: PEO4 Z-AUC) is reported as -3.26.

In the case of COc1cc(C)[nH]c(=O)c1CNC(=O)c1c(C)n([C@H](C)C2CCN(CC(F)(F)F)CC2)c2ccccc12, the Z-AUC [16] is reported as 1.18 (inactive), the Z-AUC [16, 17] is reported as 0.708 and the Z-AUC ([16]; measured here: PEO4 Z-AUC) is reported as 0.343.

With CC(C)(NC(=O)O[C@@H]1CN2CCC1CC2)c1csc(-c2ccc(F)cc2)n1 the Z-AUC [16] was 1.16 (inactive), the Z-AUC [16, 17] was 0.982 and the Z-AUC ([16]; measured here: PEO4 Z-AUC) was 1.29.

In the case of CC(C)(O)/C=C\C(=O)[C@](C)(O)[C@H]1[C@H](O)C[C@]2(C)[C@@H]3CC=C4[C@@H](C=C(O)C(=O)C4(C)C)[C@]3(C)C(=O)C[C@@]12C, the Z-AUC [16] is reported as -2.52 (inactive), the Z-AUC [16, 17] is reported as -1.67 and the Z-AUC ([16]; measured here: PEO4 Z-AUC) is reported as -2.46.

With COC12C(COC(N)=O)C3=C(C(=O)C(C)=C(N)C3=O)N1CC1C2N1C (stereo unspecified) the Z-AUC [16] was -0.24 (inactive), the Z-AUC [16, 17] was 0.0826 and the Z-AUC ([16]; measured here: PEO4 Z-AUC) was -0.134.

For C[C@@]12OC(=O)[C@]1([C@@H](O)[C@@H]1C=CCCC1)NC(=O)[C@@H]2CCCl, the Z-AUC [16] was -0.972 (inactive), the Z-AUC [16, 17] was -1.61 and the Z-AUC ([16]; measured here: PEO4 Z-AUC) was -1.64.

For CO/C1=C/C(C)=C\[C@@H](C)[C@@H](O)[C@@H](C)C/C(C)=C\C=C/[C@H](OC)[C@@H]([C@@H](C)[C@@H](O)[C@H](C)[C@@]2(O)C[C@@H](O)[C@H](C)[C@@H](C(C)C)O2)OC1=O, the Z-AUC [16] was -2.07 (inactive), the Z-AUC [16, 17] was -2.1 and the Z-AUC ([16]; measured here: PEO4 Z-AUC) was -2.32.

In the case of Cc1c(N)nc([C@H](CC(N)=O)NC[C@@H](N)C(N)=O)nc1C(=O)N[C@H](C(=O)N[C@@H](C)[C@H](O)[C@@H](C)C(=O)N[C@@H](C(=O)NCCc1nc(-c2nc(C(=O)NCCC[S+](C)C)cs2)cs1)[C@@H](C)O)C(O[C@H]1O[C@H](CO)[C@H](O)[C@@H](O)[C@H]1O[C@H]1O[C@H](CO)[C@@H](O)[C@H](OC(N)=O)[C@@H]1O)c1cnc[nH]1 (stereo partly specified), the Z-AUC [16] is reported as -0.673 (inactive), the Z-AUC [16, 17] is reported as -1.76 and the Z-AUC ([16]; measured here: PEO4 Z-AUC) is reported as 0.233.

With C[C@@H]1CC[C@@]2(OC1)O[C@H]1C[C@H]3[C@@H]4CC=C5C[C@@H](O[C@@H]6O[C@H](CO)[C@@H](O[C@@H]7O[C@@H](C)[C@H](O)[C@@H](O)[C@H]7O)[C@H](O)[C@H]6O[C@@H]6O[C@@H](C)[C@H](O)[C@@H](O)[C@H]6O)CC[C@]5(C)[C@H]4CC[C@]3(C)[C@H]1[C@@H]2C the Z-AUC [16] was 0.183 (inactive), the Z-AUC [16, 17] was -0.31 and the Z-AUC ([16]; measured here: PEO4 Z-AUC) was -0.496.

With COC(=O)[C@@]12OC[C@]34[C@H]([C@@H](O)[C@@H]1O)[C@@]1(C)CC(=O)C(O)=C(C)[C@@H]1C[C@H]3OC(=O)[C@H](OC(=O)/C=C(\C)C(C)C)[C@@H]24 the Potency [16] was 174 nM (active), the Z-AUC [16, 17] was -2.46 and the Z-AUC ([16]; measured here: PEO4 Z-AUC) was -2.64.
